# Reference: PubChem BioAssay (NCI)
# About 83,000 compounds went through this panel and 20% of them were active in at least one assay; those are over-represented in the sample as a whole.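 Note: values are percent growth. 100 is the growth of untreated cells, values between 100 and 0 indicate rising inhibition; between -100 and 0 indicates cell death.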 Unmarked numbers belong to inactive results. Calls of active or inactive are those of the source. How the source made its calls: active means growth percent below 10; inactive means the rest.
# Key:
# Assay in all cases: NCI-60 one-dose screen, 48 h (100 = growth as untreated, 0 = no growth, -100 = all killed)
# Conditions in all cases: 10 µM
# HT29 colon = system: HT29 colon
# SNB-75 CNS = system: SNB-75 CNS
# SNB-19 CNS = system: SNB-19 CNS
# U251 CNS = system: U251 CNS
# PC-3 prostate = system: PC-3 prostate
# SK-MEL-5 melanoma = system: SK-MEL-5 melanoma
# UACC-62 melanoma = system: UACC-62 melanoma
# SK-MEL-28 melanoma = system: SK-MEL-28 melanoma
# LOX IMVI melanoma = system: LOX IMVI melanoma
Compound,growth (HT29 colon),growth (SNB-75 CNS),growth (SNB-19 CNS) [%],growth (U251 CNS),growth (PC-3 prostate),growth (SK-MEL-5 melanoma),growth (UACC-62 melanoma),growth (SK-MEL-28 melanoma),growth (LOX IMVI melanoma)
COc1ccc(/C=C2\CCCC3=C2NC(N)=NC3c2ccc(OC)cc2)cc1 (stereo unspecified),93.2%,87.4%,92.1,90.6%,86.7%,56.2%,68%,98.5%,
COc1nc2c(c(=O)n1C)CN(c1ccccc1)C(=O)C(C)N2 (stereo unspecified),99.9%,77.4%,96.7,99%,,104%,91.7%,113%,91.6%
C=CCn1c(SCC(=O)Nc2ccc(C(=O)/C=C/c3ccc(OC)cc3)cc2)nnc1-c1ccc(OC)c(OC)c1,,76.4%,89,87.4%,67.2%,62.8%,75.7%,105%,86.5%
COc1cc(-c2nn(-c3cccc(NC(=O)CN4CCOCC4)c3)cc2-c2cccnc2)ccc1Cl,65.2%,65.5%,88,92.7%,58%,48.2%,61.4%,84.3%,63.3%
CCOC(=O)c1cc(C(=O)c2ccc(Cl)cc2)n2ccc(-c3cc[n+](CC(=O)c4ccc(OC)cc4)cc3)cc12,-9.81% (active),93.2%,77,13.2%,51.5%,98.3%,107%,99.6%,12.9%
CCCCC/C=C/C/C=C/CCCCCCCC1=NC(C)(C)CN1C(C)C,-21% (active),42.7%,47.3,0.562% (active),28.9%,30.1%,15.1%,72%,
COc1cccc(N=Nc2cccc(OC)c2)c1,94.9%,102%,97,79.4%,67.7%,99.1%,,99.6%,96.7%
Cc1cn(-c2cccc(NC(=O)c3ccc(C)c(Nc4nccc(-c5cccnc5)n4)c3)c2)cn1,-43.4% (active),-45% (active),51.2,,34.4%,40.2%,3.99% (active),-37.6% (active),-65.5% (active)
Cc1ccc(Cl)cc1NC(=O)CCl,82.9%,85.6%,82.2,67.5%,81.2%,58.1%,66.3%,98.5%,42.2%
O=C(NCCNC(=O)c1ccc(F)cc1)Nc1ccc(-n2cc(-c3ccncc3)c(-c3ccc(Cl)c(O)c3)n2)cc1,-45.3% (active),18.7%,22.7,-19.9% (active),-5.9% (active),-84.9% (active),7.05% (active),18.4%,
COc1cc2ncnc(NC3CCC(O)CC3)c2cc1OC (stereo unspecified),90%,91.9%,97.4,90.2%,87.7%,98.6%,97.1%,108%,95.3%
Cc1ccc(C(=O)C2C(=O)C3CCC2C3)cc1 (stereo unspecified),108%,93.7%,95.7,,94.2%,102%,98.9%,99.6%,95.4%
COc1cccc(-c2nc3sccn3c2-c2cccc(S(C)(=O)=O)c2)c1,118%,95.1%,99.2,106%,94.7%,94.8%,99.4%,112%,
CC1CCCC(C(=O)O)C1C(=O)O (stereo unspecified),98.8%,100%,101,86%,76%,102%,,111%,98%
CNC(=O)c1c(I)c(NC(C)=O)c(I)c(C(=O)O)c1I,103%,87.3%,96.2,102%,93%,108%,98.5%,114%,94.5%
COc1ccc(Nc2cnc3cc(NS(=O)(=O)c4ccc(C)cc4)ccc3n2)cc1,45.1%,61.7%,83,77.9%,101%,77.4%,65.3%,81.1%,87%
CC(C1=C(CN(C(=O)Cc2cn(-c3ccccc3)nc2-c2ccc(Cl)cc2)C(C)C)Cc2ccccc21)c1ccccn1 (stereo unspecified),32.9%,80.7%,76.9,67.6%,41.7%,46.1%,63.6%,91.9%,69.2%
C=CCSC(CC)(CC)C(=O)NC,87%,89.5%,102,101%,101%,103%,103%,110%,100%
COc1cc(-c2nc3ccccc3o2)cc(CN2CCCCC2)c1O,87.2%,57.6%,83.3,47.5%,41.8%,-83.3% (active),-15.3% (active),59.5%,-18.6% (active)
C=C(C)[C@@H]1CC[C@]2(COCCC#N)CC[C@]3(C)[C@H](CC[C@@H]4[C@@]5(C)Cc6c([nH]c7ccccc67)C(C)(C)[C@@H]5CC[C@]43C)[C@@H]12,89.7%,90.9%,99.1,102%,92.9%,98.2%,105%,100%,92.1%

Compound,growth (HT29 colon),growth (SNB-75 CNS),growth (SNB-19 CNS) [%],growth (U251 CNS),growth (PC-3 prostate),growth (SK-MEL-5 melanoma),growth (UACC-62 melanoma),growth (SK-MEL-28 melanoma),growth (LOX IMVI melanoma)
Nc1c(Br)cc(Br)c2c1[nH]c(=O)c1ccccc12,98.4%,-33.9% (active),94.1,,80.3%,71.3%,87.6%,86.8%,
Cc1ccc(N=Nc2ccccc2)cc1,92.3%,105%,102,101%,78.1%,102%,,102%,103%
C/C(=N\O)c1ccc(NC(=O)CSc2nnc(-c3ccccc3)n2-c2ccccc2)cc1,84%,45.8%,97.2,59.2%,73.7%,48.6%,81.9%,97.7%,63.6%
Cc1ccc(C2=NN(c3ccc(S(C)(=O)=O)cc3)C(=O)CC2)cc1,11.1%,8.1% (active),55,,29.3%,13.9%,42.9%,51.4%,33.7%
CCn1c(CSc2nc3ccccc3c(=O)n2CCc2ccccc2)n[nH]c1=S,88.2%,107%,106,,83.9%,82.4%,85.2%,106%,74.2%
O=C1c2ccccc2C(=O)c2c1ccc(C(Br)Br)c2Cl,52.5%,91.4%,42.9,-26% (active),40.5%,,47.2%,92.3%,-84.4% (active)
COc1ccccc1-n1c(-c2csc(NC(C)=O)n2)n[nH]c1=S,,86.5%,114,,95.4%,99.6%,110%,109%,93.1%
COc1ccc2c(c1)OC(N)=C(C#N)C2c1cc(OC)c(OC)c(OC)c1 (stereo unspecified),0.78% (active),44.7%,44.7,6.72% (active),19.7%,-46.2% (active),39%,62.7%,12.7%
Cc1ccc(/C=C/C(=O)C(=O)/C=C/c2ccc(C)cc2)cc1,91.4%,90.4%,103,93%,92.2%,106%,96.7%,108%,89.3%
COc1ccc(-c2n[nH]nc2-c2cc(OC)c(OC)c(OC)c2)cc1,4.38% (active),50.1%,58.3,1.61% (active),23.4%,-53.9% (active),38.4%,64.4%,9.46% (active)
COc1ccc(-c2nn(-c3cccc(Cl)c3)cc2/C=C2\NC(=S)N(c3ccc(Cl)cc3)C2=O)cc1,9.73% (active),0.109% (active),63.2,,42.5%,24.2%,3.65% (active),-33.5% (active),1.65% (active)
Cc1c(Cl)cccc1NC(=O)CN1CCOCC1,,88.9%,117,106%,102%,101%,103%,109%,97.4%
Oc1cccc(-c2nc3sccn3c2-c2ccncn2)c1,54.8%,39.4%,111,114%,84.6%,90.6%,14.5%,33.9%,36.2%
CCCCN(CCCC)C(=O)[C@H](CC)[C@@H]1CC[C@@H](C)[C@@H]([C@H](C)[C@@H](O)[C@@H](C)C(=O)[C@H](CC)C2O[C@]3(C=CC(=O)[C@]4(CC[C@@](C)([C@H]5CC[C@](O)(CC)[C@H](C)O5)O4)O3)[C@H](C)C[C@@H]2C)O1 (stereo partly specified),,33.3%,27,32.7%,12.5%,18%,22.5%,23.8%,43.5%
CN(C)CCCSc1ccccc1NC1=C(Cl)C(=O)C(Nc2ccccc2SCCCN(C)C)=C(Cl)C1=O,22.7%,105%,90.6,23%,42.8%,,60.7%,104%,-81.7% (active)
COc1cc(-c2nn(-c3cccc(NC(=O)NCCNC(=O)c4cccc(C(F)(F)F)c4)c3)cc2-c2ccncc2)ccc1Cl,21.1%,16.5%,53.5,28.4%,17.6%,7.16% (active),50.7%,57.6%,31.7%
COc1ccc(-c2nn(-c3cccc(Cl)c3)cc2-c2cc(-c3cccs3)[nH]c(=S)n2)cc1,62.2%,67.4%,44.7,,48.5%,52.2%,44.9%,57.3%,43.4%
CCCCCOC(=O)Nc1nc(=O)n(C2O[C@H](C)[C@@H](O)[C@H]2O)cc1F (stereo partly specified),99.9%,77.1%,101,94.8%,90.9%,99.8%,95%,115%,100%
COc1ccc(-c2nn(-c3cccc(Cl)c3)cc2C=C(C#N)C#N)cc1,-14.9% (active),3.23% (active),16.6,,12.6%,5.8% (active),11.1%,17.2%,-66.5% (active)
CS(=O)(=O)c1nccc(-c2c(-c3cccc(OCc4ccccc4)c3)nc3sccn23)n1,77.9%,97.5%,88.6,89.1%,66.2%,0.137% (active),62.4%,77.1%,28.6%
